In PubChem BioAssay (NCATS):
Several values for one entry are separate records, joined by “and”; a condition that tells them apart may be missing. Equal entries are not always repeated. Records with an inconclusive call do not appear. Activity calls are given as the source filed them. Unless noted, calls come from the whole dose curve; as a rule, active = well fitted curve in the direction sought with a large enough effect; inconclusive = small, poorly fitted or top-dose-only effect, or another doubt; inactive = no such curve, though single readings can be large; an effect the other way counts as inactive or inconclusive.

Tests used:
[1] = AP1 Signaling Pathway (AID 357; active = well fitted curve in either direction with a large enough effect, not every such curve was filed as active;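 note: ME-180 reporter cells stimulated with EGF at its EC50 level; % is set by controls: 0 for no effect and ±100 for the full control effect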)
Method in brief: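 A ratiometric CCF4 readout (405 nm excitation; 460 and 530 nm emission) quantified AP-1-driven beta-lactamase in ME-180 cells after 5 h with compound and EC50 EGF; AC50 values were derived for activators and inhibitors.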

[2] = Stat Signaling Pathway (AID 446; active = well fitted curve in either direction with a large enough effect, not every such curve was filed as active;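 note: ME-180 cervical cancer cells given 40 pM IL-6 alongside compound; SIE-controlled beta-lactamase reporter measured as 460/530 nm FRET emission ratio; % is set by controls: 0 for no effect and ±100 for the full control effect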)
Method in brief: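 FRET read-out (405 nm excitation, 460/530 nm emission) of a beta-lactamase reporter under a STAT-inducible element in ME-180 cervical carcinoma cells. Cells with compound receive 40 pM IL-6 for 5 h. Values are normalised to AC90 stimulation and AC90 JAK-inhibitor controls.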

[3] = target: Glucocorticoid receptor (Homo sapiens) (UniProt P04150); assay: GR-GFP Redistribution (AID 450;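 active = compounds whose dose series gives a full or clear partial fitted curve of increased nuclear translocation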; note: potency is the fitted concentration of half-maximal effect); details: U2OS GR-GFP nuclear translocation, laser cytometry, 2 h
Sequence of Glucocorticoid receptor (Homo sapiens) (P04150 whole entry, looked up, the tested form may be a part): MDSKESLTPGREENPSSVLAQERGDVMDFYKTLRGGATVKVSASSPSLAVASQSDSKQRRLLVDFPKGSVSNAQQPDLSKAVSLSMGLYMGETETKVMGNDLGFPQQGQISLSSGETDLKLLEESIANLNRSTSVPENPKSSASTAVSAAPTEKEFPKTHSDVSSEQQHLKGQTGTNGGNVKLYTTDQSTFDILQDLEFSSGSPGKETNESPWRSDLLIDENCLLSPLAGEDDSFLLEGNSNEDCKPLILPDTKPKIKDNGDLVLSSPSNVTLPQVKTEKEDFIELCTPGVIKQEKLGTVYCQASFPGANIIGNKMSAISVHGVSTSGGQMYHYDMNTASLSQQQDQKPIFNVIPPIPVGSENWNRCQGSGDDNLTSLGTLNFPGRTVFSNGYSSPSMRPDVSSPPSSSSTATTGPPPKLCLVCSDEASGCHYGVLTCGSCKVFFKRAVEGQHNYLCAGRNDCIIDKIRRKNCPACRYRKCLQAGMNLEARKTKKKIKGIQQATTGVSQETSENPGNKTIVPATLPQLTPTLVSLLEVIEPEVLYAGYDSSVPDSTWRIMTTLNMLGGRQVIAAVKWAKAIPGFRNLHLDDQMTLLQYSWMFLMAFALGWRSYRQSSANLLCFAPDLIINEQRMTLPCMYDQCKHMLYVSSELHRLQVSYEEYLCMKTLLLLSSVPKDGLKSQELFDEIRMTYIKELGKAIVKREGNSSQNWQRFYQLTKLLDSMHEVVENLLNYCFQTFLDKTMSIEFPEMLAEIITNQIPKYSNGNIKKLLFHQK

[4] = target: Glucocorticoid receptor (Homo sapiens) (UniProt P04150); assay: GR-EFC Redistribution (AID 451; calls by dose curve; note: potency is the fitted concentration of half-maximal effect); details: CHO-K1 GR-EFC translocation, beta-gal luminescence, 2 h
Method in brief: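 CHO-K1 cells expressing nuclear EA and GR-ED fragments of b-gal; compounds titrated up to 46 uM final, 2 h at 37 C. GR nuclear translocation read as complemented b-gal luminescence after 1 h RT detection.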

[5] = target: Mitogen-activated protein kinase 10 (Mus musculus) (UniProt Q61831); assay: JNK3 AlphaScreen Assay (AID 530; active = well fitted curve in either direction with a large enough effect, not every such curve was filed as active;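 note: kinase came from lysate of stimulated human HepG2 cells; signal reports phosphorylation of biotinylated GST-cJun 1-79 at Ser73 with 10 µM ATP; % is set by controls: 0 for no effect and ±100 for the full control effect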)
Method in brief: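 HepG2 lysate (IL-1b/TNFa pre-activated) + biotin-GST-cJun 1-79 + anti-pSer73 cJun; cpd titration, 15 min RT; ATP 10 uM start; Tris pH 7.6, MgCl2, DTT, vanadate; beads in EDTA buffer; AlphaScreen.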

[6] = target: 3',5'-cyclic-AMP phosphodiesterase 4B (Homo sapiens) (UniProt Q07343); assay: qHTS Assay for Inhibitors of PDE-IV (AID 607; active = well fitted activation curve with a large enough effect in the main read-out, with a control signal flat, not every such curve was filed as active; note: % of control where 0% means no effect)
Sequence of 3',5'-cyclic-AMP phosphodiesterase 4B (Homo sapiens) (Q07343 whole entry, looked up): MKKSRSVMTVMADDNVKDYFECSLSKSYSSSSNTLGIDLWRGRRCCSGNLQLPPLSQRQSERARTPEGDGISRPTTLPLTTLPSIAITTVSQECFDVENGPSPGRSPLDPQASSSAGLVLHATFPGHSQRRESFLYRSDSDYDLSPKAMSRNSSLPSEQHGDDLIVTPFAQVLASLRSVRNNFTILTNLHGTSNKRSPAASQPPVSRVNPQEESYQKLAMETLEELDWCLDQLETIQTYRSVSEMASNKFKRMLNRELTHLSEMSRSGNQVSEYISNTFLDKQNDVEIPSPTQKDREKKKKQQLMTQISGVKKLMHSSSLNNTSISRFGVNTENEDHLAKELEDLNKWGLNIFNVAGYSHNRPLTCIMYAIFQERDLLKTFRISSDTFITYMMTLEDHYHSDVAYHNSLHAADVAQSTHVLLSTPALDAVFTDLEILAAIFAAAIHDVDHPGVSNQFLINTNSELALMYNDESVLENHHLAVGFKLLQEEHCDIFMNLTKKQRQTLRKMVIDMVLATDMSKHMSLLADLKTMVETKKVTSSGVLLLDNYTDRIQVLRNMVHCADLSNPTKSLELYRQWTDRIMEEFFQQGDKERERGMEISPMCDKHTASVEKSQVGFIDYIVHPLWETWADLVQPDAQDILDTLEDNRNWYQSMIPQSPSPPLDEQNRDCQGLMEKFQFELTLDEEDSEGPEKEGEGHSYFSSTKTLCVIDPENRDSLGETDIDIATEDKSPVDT
Method in brief: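 Cell-based read-out of cAMP via a modified cyclic nucleotide-gated channel and membrane potential dye (535/590 nm) in HEK293 cells expressing PDE4 endogenously. Compounds tested up to 22.9 uM final; 100 uM RO 20-1724 reference.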

[7] = qHTS Assay for Lipid Storage Modulators (AID 1519; calls by dose curve); details: Drosophila S3 cells, BODIPY lipid droplet/cell ratio, laser cytometry, cells loaded with oleic acid
Method in brief: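 Cells seeded at 5,000 per well were treated with compounds over a concentration series and loaded with oleic acid (400 uM, as added). Lipid droplet fluorescence (488 nm excitation, 500-530 nm channel) was read by laser-scanning cytometry and normalized to 20 uM Triacsin C.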

[8] = target: ATP-dependent 6-phosphofructokinase (Trypanosoma brucei brucei) (UniProt O15648); assay: qHTS Assay to Find Inhibitors of T. brucei phosphofructokinase: hit validation (AID 492961);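 note: luminescence reports ADP formed as PFK phosphorylates fructose-6-phosphate with ATP; % is set by controls: 0 for no effect and ±100 for the full control effect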
Sequence of ATP-dependent 6-phosphofructokinase (Trypanosoma brucei brucei) (O15648 whole entry, looked up): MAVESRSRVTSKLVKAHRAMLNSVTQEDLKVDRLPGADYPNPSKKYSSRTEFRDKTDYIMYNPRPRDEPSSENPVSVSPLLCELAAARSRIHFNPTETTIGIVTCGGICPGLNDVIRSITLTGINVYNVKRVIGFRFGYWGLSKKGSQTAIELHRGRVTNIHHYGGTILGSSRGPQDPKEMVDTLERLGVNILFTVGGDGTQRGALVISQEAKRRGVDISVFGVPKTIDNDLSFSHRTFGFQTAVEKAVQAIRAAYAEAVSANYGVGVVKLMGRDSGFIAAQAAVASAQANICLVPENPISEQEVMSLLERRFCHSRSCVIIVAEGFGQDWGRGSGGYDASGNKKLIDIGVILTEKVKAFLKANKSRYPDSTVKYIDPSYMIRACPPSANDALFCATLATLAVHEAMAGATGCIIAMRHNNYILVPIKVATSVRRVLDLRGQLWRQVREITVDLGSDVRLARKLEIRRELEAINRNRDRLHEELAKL
Method in brief: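 Compounds titrated; %activity normalized to 0x and 1x enzyme controls, curve-fitted. Readout: ADP-Glo luminescence after 45 min room-temperature reaction of 1.25 nM PFK, 0.1 mM ATP, 0.5 mM F6P, pH 8.0.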

[9] = target: Ubiquitin carboxyl-terminal hydrolase 1 (Homo sapiens) (UniProt O94782); assay: Inhibitors of USP1/UAF1: Pilot qHTS (AID 504865);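 note: rhodamine fluorescence freed from ubiquitin-rhodamine substrate followed over time; top concentration of the series differs between compounds; % is set by controls: 0 for no effect and ±100 for the full control effect; nearly all actives have a fitted effect of over 35% in size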
Sequence of Ubiquitin carboxyl-terminal hydrolase 1 (Homo sapiens) (O94782 whole entry, looked up): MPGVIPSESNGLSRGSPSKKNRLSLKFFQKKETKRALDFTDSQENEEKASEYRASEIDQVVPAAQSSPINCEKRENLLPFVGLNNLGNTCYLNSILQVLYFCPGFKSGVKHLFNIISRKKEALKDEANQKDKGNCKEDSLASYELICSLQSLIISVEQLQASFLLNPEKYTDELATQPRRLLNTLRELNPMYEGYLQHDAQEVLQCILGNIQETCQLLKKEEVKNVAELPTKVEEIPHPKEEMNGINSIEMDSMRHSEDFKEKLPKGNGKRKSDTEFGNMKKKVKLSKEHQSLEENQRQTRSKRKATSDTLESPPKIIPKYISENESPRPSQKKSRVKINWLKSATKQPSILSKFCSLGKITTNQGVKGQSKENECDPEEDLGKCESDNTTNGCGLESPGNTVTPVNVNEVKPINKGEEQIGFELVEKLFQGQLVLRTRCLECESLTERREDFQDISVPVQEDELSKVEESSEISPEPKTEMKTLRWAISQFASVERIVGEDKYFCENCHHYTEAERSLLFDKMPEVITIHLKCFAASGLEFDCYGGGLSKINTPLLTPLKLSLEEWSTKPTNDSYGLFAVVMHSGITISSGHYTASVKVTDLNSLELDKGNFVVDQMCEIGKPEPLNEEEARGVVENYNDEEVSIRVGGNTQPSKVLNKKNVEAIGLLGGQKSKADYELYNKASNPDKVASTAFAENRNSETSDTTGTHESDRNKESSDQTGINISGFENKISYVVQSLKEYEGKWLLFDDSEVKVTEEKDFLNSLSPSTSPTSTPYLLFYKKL
Method in brief: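 Deubiquitinase activity followed as kinetic rhodamine fluorescence release from 150 nM Ub-Rho. 1 nM USP1/UAF1 with compound, after 15 min room-temperature preincubation, in HEPES pH 7.8 buffer containing TCEP, EDTA, BSA and Tween-20.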

[10] = target: Luciferin 4-monooxygenase (Photinus pyralis) (UniProt P08659); assay: Biochemical firefly luciferase enzyme assay for NPC (AID 624030);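 note: purified P. pyralis luciferase at 10 nM with luciferin and ATP substrate; 0% = DMSO and -100% = full luciferase inhibition by PTC124 control; nearly all actives have a fitted effect of over 70% in size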
Sequence of Luciferin 4-monooxygenase (Photinus pyralis) (P08659 whole entry, looked up): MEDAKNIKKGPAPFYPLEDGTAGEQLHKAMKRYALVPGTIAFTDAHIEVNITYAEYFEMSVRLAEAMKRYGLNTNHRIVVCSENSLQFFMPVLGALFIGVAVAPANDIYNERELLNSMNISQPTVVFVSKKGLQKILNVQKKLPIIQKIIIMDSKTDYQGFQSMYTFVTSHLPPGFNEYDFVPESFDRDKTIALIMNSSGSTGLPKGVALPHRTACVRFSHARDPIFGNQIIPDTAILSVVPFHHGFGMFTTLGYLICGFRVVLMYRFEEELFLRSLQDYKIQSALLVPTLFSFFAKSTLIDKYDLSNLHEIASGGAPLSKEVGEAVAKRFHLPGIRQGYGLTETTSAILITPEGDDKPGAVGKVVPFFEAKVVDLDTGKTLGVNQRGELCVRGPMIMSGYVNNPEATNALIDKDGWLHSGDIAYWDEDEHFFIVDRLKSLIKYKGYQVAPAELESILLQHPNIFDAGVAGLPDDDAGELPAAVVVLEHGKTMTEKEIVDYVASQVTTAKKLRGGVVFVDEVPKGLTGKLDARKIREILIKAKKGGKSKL
Method in brief: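 Purified P. pyralis luciferase at 10 nM in 50 mM Tris Acetate (final), luminescence read within 5 minutes of enzyme addition to compounds. Activity normalised to PTC124 versus DMSO; concentration-response curves classed by r2, magnitude and activity.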

[11] = qHTS profiling for inhibitors of Plasmodium falciparum proliferation (AID 504749); note: nearly all actives have a fitted effect of over 60% in size; note: potency is the fitted concentration of half-maximal effect;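 for activity, negative = inhibition: 0% = DMSO vehicle and full inhibition = artemisinin control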; details: P. falciparum in erythrocytes, SYBR Green DNA, 72 h, at 12.8 µM (top of the series)
Method in brief: (§1)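 SYBR Green fluorescence (ex 485 nm, em 535 nm) reports parasite DNA after 72 h compound exposure of infected red cells at 0.3% parasitemia, 2.5% hematocrit; signal normalized to 0.29 uM artemisinin and vehicle wells.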

C2A = assay: as above; details: P. falciparum in erythrocytes, SYBR Green DNA, 72 h; series mostly up to 12.8 µM
Method in brief: as §1

CP238 = assay: as above; details: P. falciparum in erythrocytes, SYBR Green DNA, 72 h; series mostly up to 12.8 µM
Method in brief: as §1

CP252 = assay: as above; details: P. falciparum in erythrocytes, SYBR Green DNA, 72 h; series mostly up to 12.8 µM
Method in brief: as §1

DIV14 = assay: as above; details: P. falciparum in erythrocytes, SYBR Green DNA, 72 h; series mostly up to 12.8 µM
Method in brief: as §1

JCK = assay: as above; details: P. falciparum in erythrocytes, SYBR Green DNA, 72 h; series mostly up to 12.8 µM
Method in brief: as §1

N140 = assay: as above; details: P. falciparum in erythrocytes, SYBR Green DNA, 72 h; series mostly up to 12.8 µM
Method in brief: as §1

SC27B = assay: as above; details: P. falciparum in erythrocytes, SYBR Green DNA, 72 h; series mostly up to 12.8 µM
Method in brief: as §1

W2 = assay: as above; details: P. falciparum in erythrocytes, SYBR Green DNA, 72 h; series mostly up to 12.8 µM
Method in brief: as §1

[12] = NFAT Signaling Pathway (AID 444; active = well fitted curve in either direction with a large enough effect, not every such curve was filed as active); details: Jurkat NFAT-bla M1, carbachol, beta-lactamase ratio, 5 h; at 17.2 µM (top of the series) unless noted
Method in brief: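 Jurkat cells with NFAT-driven β-lactamase reporter and co-expressed M1 receptor, stimulated with carbachol (final 1 uM, ~EC50), compound titration, 5 h at 37 °C. CCF4 loaded 1 h at RT; 460/530 nm ratio gave %activity and AC50.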

[13] = measured here: cell count channel max response
[14] = measured here: lipid channel max response

CN1CCN([C@@H](c2ccccc2)c2ccc(Cl)cc2)CC1
-16%: max response [7, 13]
-18.7%: max response [7, 14]
active: Potency (DIV14) 2.28 µM | Potency (W2) 2.03 µM
inactive: outcome [1] | outcome [2] | Potency [3] > 20.6 µM | Potency [4] > 20.6 µM | Potency [5] | outcome [6] | activity change, negative = inhibition ([7]; at 25.7 µM (top of the series)) -3.4% | outcome [8] | Potency [9] | Potency [10] | activity, negative = inhibition ([11]; parasite line A) 1.67% | activity, negative = inhibition ([11]; parasite line B) -12.4% | Potency (C2A) | Potency (CP238) | Potency (CP252) | Potency (JCK) | Potency (N140) | Potency (SC27B)

O=C(O)[C@@H](O)[C@@H](O)[C@@H](O)[C@@H](O)C(=O)O (tested in a mixture with another compound)
-10.9%: max response [7, 13]
-7.78%: max response [7, 14]
inactive: outcome [1] | activity change, negative = inhibition [12] -16.6% | outcome [2] | Potency [5] | outcome [6] | activity change, negative = inhibition ([7]; at 25.7 µM (top of the series)) -0.616% | Potency [10]

C#C[C@@]1(O)CC[C@@H]2[C@@H]3CCC4=CC(=O)CC[C@@H]4[C@H]3CC[C@]21CC
-10.4%: max response [7, 14]
active: Potency [3] 0.0832 µM
-10.3%: max response [7, 13]
inactive: outcome [1] | outcome [2] | Potency [4] > 20.6 µM | Potency [5] | outcome [6] | activity change, negative = inhibition ([7]; at 25.7 µM (top of the series)) -1.97% | Potency [9]

CN1CCCN([C@@H](c2ccccc2)c2ccc(Cl)cc2)CC1
4.14%: max response [7, 13]
1.38%: max response [7, 14]
inactive: outcome [1] | outcome [2] | Potency [3] > 20.6 µM | Potency [4] > 20.6 µM | Potency [5] | activity change, negative = inhibition ([7]; at 25.7 µM (top of the series)) -4.42% | Potency [9]

CC[C@H]1NC(=O)c2cc(S(N)(=O)=O)c(Cl)cc2N1
inactive: outcome [1] | activity change, negative = inhibition [12] -14.6% | outcome [2] | Potency [3] > 20.6 µM | Potency [4] > 20.6 µM | Potency [5] | activity change, negative = inhibition ([7]; at 25.7 µM (top of the series)) -1.77% | outcome [8] | Potency [9] | Potency [10] | activity, negative = inhibition ([11]; parasite line A) -8.58% | activity, negative = inhibition ([11]; parasite line B) 18.4% | Potency (C2A) | Potency (CP238) | Potency (CP252) | Potency (DIV14) | Potency (JCK) | Potency (N140) | Potency (SC27B) | Potency (W2)
-1.37%: max response [7, 14]
0.892%: max response [7, 13]

CN[C@H]1[C@H](O)[C@@H](O[C@@H]2[C@H](O)[C@@H](O[C@H]3OC(CN)=CC[C@H]3N)[C@@H](N)C[C@H]2N)OC[C@@]1(C)O
inactive: outcome [1] | activity change, negative = inhibition [12] -17.3% | outcome [2] | Potency [3] > 20.6 µM | Potency [4] > 20.6 µM | Potency [5] | outcome [6] | activity change, negative = inhibition ([7]; at 25.7 µM (top of the series)) 0.656% | outcome [8] | Potency [9] | Potency [10] | activity, negative = inhibition ([11]; parasite line A) 3.71% | activity, negative = inhibition ([11]; parasite line B) 6.19% | Potency (C2A) | Potency (CP238) | Potency (CP252) | Potency (DIV14) | Potency (JCK) | Potency (N140) | Potency (SC27B) | Potency (W2)
-1.73%: max response [7, 13]
-0.476%: max response [7, 14]

CN(C)CCO[C@@H](c1ccc(Cl)cc1)c1ccccn1
-26%: max response [7, 14]
-21.7%: max response [7, 13]
inactive: outcome [1] | outcome [2] | Potency [3] > 20.6 µM | Potency [4] > 20.6 µM | Potency [5] | outcome [6] | activity change, negative = inhibition ([7]; at 25.7 µM (top of the series)) -4.98% | Potency [9]

c1ccc2c(c1)CCCc1cc(NCCN3CCOCC3)nnc1-2
0.476%: max response [7, 13]
inactive: outcome [1] | outcome [2] | Potency [3] > 20.6 µM | Potency [4] > 20.6 µM | activity change, negative = inhibition ([7]; at 25.7 µM (top of the series)) -1.57% | Potency [9]
-2.33%: max response [7, 14]

Clc1ccc(CC[C@H](Cn2ccnc2)Sc2c(Cl)cccc2Cl)cc1
active: Potency (DIV14) 3.22 µM | Potency (N140) 3.16 µM | Potency (SC27B) 3.98 µM | Potency (W2) 2.03 µM
inactive: outcome [1] | outcome [2] | Potency [3] > 20.6 µM | Potency [4] > 20.6 µM | Potency [5] | activity change, negative = inhibition ([7]; at 25.7 µM (top of the series)) 3.47% | outcome [8] | Potency [10]
-3.86%: max response [7, 13]
-6.78%: max response [7, 14]

CC[C@@H]1OC(=O)[C@H](C)[C@H](O[C@@H]2C[C@](C)(OC)[C@H](O)[C@H](C)O2)[C@H](C)[C@H](O[C@@H]2O[C@@H](C)C[C@@H](N(C)C)[C@@H]2O)[C@](C)(O)C[C@H](C)C(=O)[C@H](C)[C@H](O)[C@]1(C)O
9.04%: max response [7, 13]
8.95%: max response [7, 14]
inactive: outcome [1] | activity change, negative = inhibition [12] 0.792% | outcome [2] | Potency [5] | outcome [6] | activity change, negative = inhibition ([7]; at 25.7 µM (top of the series)) -1.3%

CN1CCC2(CC1)CCN(C(=O)c1ccncc1)CC2
6.89%: max response [7, 14]
10.6%: max response [7, 13]
inactive: outcome [1] | outcome [2] | Potency [4] > 46 µM | Potency [5] | outcome [6] | activity change, negative = inhibition ([7]; at 57.5 µM (top of the series)) -3.65%

COc1ccc([C@@H]2CC(=O)c3c(O)cc(O)cc3O2)cc1O
-2.83%: max response [7, 14]
-5.78%: max response [7, 13]
inactive: outcome [1] | activity change, negative = inhibition [12] -2.52% | outcome [2] | Potency [3] > 20.6 µM and > 46 µM | Potency [4] > 20.6 µM and > 46 µM | Potency [5] | activity change, negative = inhibition ([7]; at 25.7 µM (top of the series)) 0.892% | Potency [9]

C[C@H]1CS(=O)(=O)CCN1/N=C\c1ccc([N+](=O)[O-])o1
-15.4%: max response [7, 13]
inactive: outcome [1] | activity change, negative = inhibition [12] 1.33% | outcome [2] | Potency [3] > 20.6 µM | Potency [4] > 20.6 µM | outcome [6] | activity change, negative = inhibition ([7]; at 25.7 µM (top of the series)) -3.89% | outcome [8] | Potency [9] | Potency [10] | activity, negative = inhibition ([11]; parasite line A) -17.9% | activity, negative = inhibition ([11]; parasite line B) -12.5% | Potency (C2A) | Potency (CP238) | Potency (CP252) | Potency (JCK) | Potency (N140) | Potency (SC27B)
-17.6%: max response [7, 14]
